# Compounds with a hit are over-represented: about 1.4% of the library has one in this group of screens.
# PrPC surface inh: inhibitors of human cell surface prion protein PrPC, primary screen, cell-based, TR-FRET. 370,000 compounds, 0.43% hits. inhibition, % at 13.8 µM. TR-FRET read-out. Major prion protein (Homo sapiens), P04156; in the data active = inhibition above about 24%
# Sa ugtP lethal: growth inhibition of ugtP-null S. aureus, primary screen, RN4220 ugtP deletion, OD600; 330,000 compounds, 0.54% hits; growth inhibition, % (concentration not given with the values); 16 h; in the data active = growth inhibition above about 68%
# BJeLR lethal: MLPCN primary cell-based screen for lethality selective to Ras in HRASV12 cells. BJeLR (HRASV12) viability, CellTiter-Glo ATP luminescence, 48 h. inhibition, % (no concentration beside the values). 300,000 compounds, 0.17% hits. AID 1554, 2009; in the data active = inhibition above about 50%
# SARS 3CLpro inh: SARS-CoV 3CLpro protease inhibitors, primary screen, biochemical, quenched FRET; Replicase polyprotein 1ab (Severe acute respiratory syndrome coronavirus), P0C6X7; recombinant SARS-CoV 3CLpro, quenched FRET peptide cleavage; inhibition, % at 6 µM; 290,000 compounds, 0.14% hits; AID 1706, 2009; in the data active = inhibition above about 12%
# Sa RN4220 lethal: growth inhibition of S. aureus RN4220, primary screen, OD600; 16 h; inhibition, % (no concentration beside the values); 330,000 compounds, 0.33% hits; in the data active = inhibition above about 85%
# VHR inh abs: VHR1 phosphatase inhibitors, primary screen, biochemical, absorbance, uHTS; Dual specificity protein phosphatase 3 (Homo sapiens), P51452; recombinant VHR phosphatase, pNPP absorbance; inhibition, % at 13.3 µM; 290,000 compounds, 0.52% hits; in the data active = inhibition above about 50%
# Target sequence (P51452 whole entry, looked up): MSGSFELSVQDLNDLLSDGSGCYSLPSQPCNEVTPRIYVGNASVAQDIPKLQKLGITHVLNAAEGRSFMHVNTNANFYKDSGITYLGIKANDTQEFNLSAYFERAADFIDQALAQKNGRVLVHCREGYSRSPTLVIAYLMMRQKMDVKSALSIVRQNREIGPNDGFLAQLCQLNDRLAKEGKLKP
# A number is an active result; . = inactive; / = not tested or not shown.
SMILES,PrPC surface inh,Sa ugtP lethal,BJeLR lethal,SARS 3CLpro inh,Sa RN4220 lethal,VHR inh abs
C=C1C(=O)[C@]23C[C@H]1CCC2[C@@]1(C)C(C[C@@H]3O)[C@](C)(C(=O)OC)CC[C@@H]1OC(C)=O (some centres undefined),68,/,/,/,/,/
CC(C)(C)OC(=O)[C@H](Cc1ccccc1)NC(=O)c1nc[nH]c1C(=O)N[C@@H](Cc1ccccc1)C(=O)OC(C)(C)C,.,/,.,/,/,.
O=[N+]([O-])c1ccc(-c2cn(-c3ccc(Cl)cc3)cn2)cc1,.,/,/,/,/,/
Cc1ccc(N2C(=O)N3C(c4cccc(C)c4)C4C(=O)N(Cc5ccccc5)C(=O)C4[C@]3(C)C2=O)cc1 (some centres undefined),/,.,/,/,.,/
Cc1ccccc1Nc1nc(N)nc(CCl)n1,.,.,67,.,.,.
O=c1cc(-c2ccccc2Cl)oc2cc(O)cc(O)c12,.,.,.,.,.,.
CC(C(=O)Nc1ccc2ccccc2c1)C1C[C@]1(C)C(NC(=O)c1cnccn1)c1ccccc1 (some centres undefined),/,.,/,/,.,/
Nc1c(C(=O)NCC2CCCO2)sc2nc3c(c(-c4ccco4)c12)CC/C3=C\c1ccco1 (centres undefined),.,.,/,.,.,101
COC(=O)C1=C(c2ccc(OC(F)(F)F)cc2)CC2CCC1N2C(=O)NC1CCCCC1 (centres undefined),/,.,/,/,.,/
Cc1cc(C)cc(OC(=O)CCN2C(=O)c3ccccc3C2=O)c1,.,84,.,.,.,.
CCCCC(=O)OCc1c(-c2cccc(OC)c2)ncc2ccccc12,.,86,/,/,.,/
NC(=NOC(=O)Nc1ccc(Cl)cc1)c1ncc(C(F)(F)F)cc1Cl,/,.,/,/,.,/
CC(=O)Oc1ccc(C(=O)C2C3C(=O)N(c4ccccc4)C(=O)C3C3C=CC=NN32)cc1 (centres undefined),/,.,/,/,.,/
CN(C)CCCn1c(SCC(=O)Nc2nc(-c3cccc(Br)c3)cs2)nc2ccccc2c1=O,.,100,.,.,101,.
Oc1c(Cl)cc(Cl)cc1/C=C/c1ccc2cccc(O)c2n1,.,.,.,.,91.2,.
Cc1noc(C)c1S(=O)(=O)N(C)CC1Oc2ccc(NC(=O)CCC(F)(F)F)cc2C(=O)N(C(C)CO)CC1C (centres undefined),/,.,/,/,.,/
O=c1[nH]c(C2CCN(S(=O)(=O)c3ccc(S(=O)(=O)NC4CC4)cc3)CC2)nc2c1nnn2Cc1ccc(F)cc1,.,.,.,.,.,59.1
COc1ccccc1NC(=O)CN1CCN(C2c3ccccc3-c3ccccc32)CC1,.,.,.,.,.,51
O=C(COc1ccccc1Cl)NCCNC(=O)c1ccccn1,.,.,.,.,.,.
Cc1cc(NN=Cc2c(O)ccc3ccccc23)nc(-c2ccccc2O)n1,/,98.3,/,/,99.0,/
O=c1c2ccccc2oc2ccccc12,.,/,/,/,/,/
CCC1N=C(SC)NC(C)=C1C(=O)c1ccccc1 (centres undefined),.,.,/,.,.,.
CC(NC(=O)Nc1nnc(C(F)(F)F)s1)(C(F)(F)F)C(F)(F)F,57,83,.,.,.,.
CCOC1OC(C(=O)Nc2ccccc2)=CC(c2ccc(Br)cc2)C1CCCO (centres undefined),/,.,/,/,.,/
C#CCOCCOCCOCCNc1nc(N2CCOCC2)nc(N2CCN(C(=O)C(CCC(=O)O)n3cc(C(N)Cc4ccc(O)cc4)nn3)CC2)n1 (centres undefined),/,.,/,/,.,/
SMILES,PrPC surface inh,Sa ugtP lethal,BJeLR lethal,SARS 3CLpro inh,Sa RN4220 lethal,VHR inh abs
CC1C/C(=C/c2ccncc2)C(=O)/C(=C/c2ccncc2)C1 (centres undefined),.,.,54,.,.,.
CC(C)COc1ccc(/C(=N/O)c2ccccc2)cc1,.,/,.,.,/,.
Cc1[nH]n(C2=NCCS2)c(=O)c1N=Nc1cccc(C(F)(F)F)c1,.,99,.,.,99,.
O=C1CSC(c2cccc([N+](=O)[O-])c2)N1c1ccc(O)cc1 (centres undefined),.,.,.,.,.,.
N#CNC(=Nc1cccc(F)c1)SCc1cccc(F)c1,.,.,.,.,.,.
Cn1cnc(S(=O)(=O)N2CCN(c3cccc(C(F)(F)F)c3)CC2)c1,.,.,.,.,.,50.4
Cc1ccc(NS(=O)(=O)c2ccc(-c3cnc(C4CC4)o3)cc2)cc1,.,.,.,.,.,.
CCCCCC1CCC(c2ccc(/C(N)=N/O)cc2)CC1 (centres undefined),.,100,.,.,.,.
COc1ccc(NC(=O)N(C)CC2Oc3c(NS(=O)(=O)c4ccc(F)cc4)cccc3C(=O)N(C(C)CO)CC2C)cc1 (centres undefined),/,.,/,/,.,/
CC(C(=O)NC1C(=O)N2C(C(=O)O)=C(CSc3nnnn3C)CSC12)n1cc(Cl)cn1 (centres undefined),.,100,.,.,100,.
CC1=C(C(=O)O)N2C(=O)C(NC(=O)c3ccccc3Cl)C2SC1 (centres undefined),.,.,.,.,.,.
O=C(NC(Cc1ccccc1)C(=O)O)OCC1c2ccccc2-c2ccccc21 (centres undefined),.,.,.,.,.,53.0
COc1cc2c(cc1O)CC1NCCc3cc4c(c-2c31)OCO4 (centres undefined),/,.,/,/,.,/
O=c1c2ccccc2sn1-c1ccc(F)cc1,.,.,/,/,.,/
O=C(/C=C/c1ccccc1Cl)Nc1ccncc1,.,/,.,.,/,.
CCCCCCCn1c(=O)c(C(=O)Nc2cnccn2)c(O)c2ccccc21,.,98,.,.,98,.
COc1c(N2CCNC(C)C2)c(F)cc2c(=O)c(C(=O)O)cn(C3CC3)c12 (centres undefined),/,99.5,.,/,100.2,/
CC(C)(C)c1ccc(NC(=O)COC(=O)c2ccc([N+](=O)[O-])s2)cc1,.,100,/,.,.,.
CCN(CC)C(=O)CSc1nc(-c2cccs2)cc(-c2cccs2)c1C#N,.,.,.,.,.,.
CCC1Oc2ccc(C)cc2N(CC(=O)NCCCN2CCCCC2CC)C1=O (centres undefined),.,.,.,.,.,.
Cc1cccc(C)c1OC(=O)C(c1ccccc1)c1ccccc1,.,96,.,.,.,.
Cc1nc2ccccn2c1C(O)=C1C(=O)C(=O)N(CCN2CCOCC2)C1c1ccncc1 (centres undefined),/,.,/,/,.,/
C[C@]1(C(=O)O)C=CC(Cc2ccccc2)N1C(=O)c1ccccc1 (some centres undefined),/,.,/,/,.,/
CC(C)CC(NC(=O)c1nc[nH]c1C(=O)NC(CC(C)C)C(=O)OCc1ccccc1)C(=O)OCc1ccccc1 (centres undefined),/,.,/,/,.,/
O=C(CN1c2ccccc2Sc2ccccc21)NNC(=O)Nc1ccc(Cl)cc1,.,.,.,.,.,.
CN1C(=CC=NNC(=O)c2ccccc2Br)C(C)(C)c2ccccc21,/,88.0,/,/,.,/
O=C(CNC(=O)OCc1ccccc1)NC1CCCCCC1,.,.,.,.,.,53
